In PMC12820563, “FoxP3 forms a head-to-head dimer in vivo and stabilizes its multimerization on adjacent microsatellites” one finds binding signal data, which are given here for 44 sequences.

Whole data set: some 16,000 sequences, median “rpm ratio (pull-down/input)” near 0.94, cut for the highest 2% near 1.7. The sample as a whole holds a higher share of the highest values than the screen did.

This experiment addresses T1, MBP-FoxP1dN (Mus musculus, UniProt P58462 326-579).
T1 sequence: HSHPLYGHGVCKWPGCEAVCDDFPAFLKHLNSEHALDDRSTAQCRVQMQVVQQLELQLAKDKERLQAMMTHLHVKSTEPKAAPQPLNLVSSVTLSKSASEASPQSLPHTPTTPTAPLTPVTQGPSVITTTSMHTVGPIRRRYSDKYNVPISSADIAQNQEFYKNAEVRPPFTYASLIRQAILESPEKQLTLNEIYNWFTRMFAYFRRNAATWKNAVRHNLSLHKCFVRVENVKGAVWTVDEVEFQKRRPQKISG
Put plainly: PD-seq (MBP pull-down with sequencing); 20 mM Tris-HCl pH 7.5, 100 mM NaCl, 1.5 mM MgCl2, 0.4 uM protein, 0.1 uM dsDNA library, 30 min, room temperature, amylose pull-down; high values mean tight binding. The conditions noted are these: protein: recombinant; tags: His6-MBP; chain copies: 2; dsDNA, one strand shown. Summed up: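 The N-terminus-lacking fragment of mouse FoxP3 or FoxP1 carried a His6-MBP tag and was expressed in E. coli. At 0.4 µM it was incubated with 0.1 µM Klenow-filled degenerate double-stranded DNA library for 30 min at room temperature in Tris pH 7.5 buffer with NaCl and MgCl2, and complexes were caught on amylose resin, washed three times, released with proteinase K, PCR-barcoded and Illumina-sequenced. Binding is reads-per-million enrichment of pull-down over input with replicates pooled.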
With “GATGATTGTTCTCCCAGCTGATGAATTACTATCATCGAGTAAACAAATTTTCCTAATCTTTCTGTTCAAGCGCCATCTAC”, the binding signal is 1.28 RPM ratio (pull-down/input).

As for “GATGATTGTTCTCCCAGCTGATGAATTGACACAATCGAGTAAACAAATTTTCCTAATCTTTCTGTTCAAGCGCCATCTAC”, the binding signal was 1.75 RPM ratio (pull-down/input).

Take “GATGATTGTTCTCCCAGCTGATGAATTCTTGGTTTCGAGTAAACAAATTTTCCTAATCTTTCTGTTCAAGCGCCATCTAC”: the binding signal was 0.962 RPM ratio (pull-down/input).

In the case of “GATGATTGTTCTCCCAGCTGATGAATTGTTCTATTCGAGTAAACAAATTTTCCTAATCTTTCTGTTCAAGCGCCATCTAC”, the binding signal is 1.34 RPM ratio (pull-down/input).

For “GATGATTGTTCTCCCAGCTGATGAATTCGGTTTCTCGAGTAAACAAATTTTCCTAATCTTTCTGTTCAAGCGCCATCTAC”, the binding signal was 0.847 RPM ratio (pull-down/input).

Consider “GATGATTGTTCTCCCAGCTGATGAATTCGGACTATCGAGTAAACAAATTTTCCTAATCTTTCTGTTCAAGCGCCATCTAC”, for which the binding signal was 0.87 RPM ratio (pull-down/input).

“GATGATTGTTCTCCCAGCTGATGAATTTTGCATCTCGAGTAAACAAATTTTCCTAATCTTTCTGTTCAAGCGCCATCTAC”: the binding signal was 1.52 RPM ratio (pull-down/input).

For the sequence “GATGATTGTTCTCCCAGCTGATGAATTACCTACCTCGAGTAAACAAATTTTCCTAATCTTTCTGTTCAAGCGCCATCTAC”, the binding signal is 0.913 RPM ratio (pull-down/input).

Turning to “GATGATTGTTCTCCCAGCTGATGAATTATTAATTTCGAGTAAACAAATTTTCCTAATCTTTCTGTTCAAGCGCCATCTAC”, the binding signal was 1.34 RPM ratio (pull-down/input).

In the case of “GATGATTGTTCTCCCAGCTGATGAATTCTTTTTTTCGAGTAAACAAATTTTCCTAATCTTTCTGTTCAAGCGCCATCTAC”, the binding signal was 1.07 RPM ratio (pull-down/input).

With “GATGATTGTTCTCCCAGCTGATGAATTGATGACCTCGAGTAAACAAATTTTCCTAATCTTTCTGTTCAAGCGCCATCTAC”, the binding signal is 1.02 RPM ratio (pull-down/input).

Consider “GATGATTGTTCTCCCAGCTGATGAATTATAATTATCGAGTAAACAAATTTTCCTAATCTTTCTGTTCAAGCGCCATCTAC”, for which the binding signal was 1.37 RPM ratio (pull-down/input).

For “GATGATTGTTCTCCCAGCTGATGAATTAGTGTAATCGAGTAAACAAATTTTCCTAATCTTTCTGTTCAAGCGCCATCTAC”, the binding signal is 1.54 RPM ratio (pull-down/input).

Turning to “GATGATTGTTCTCCCAGCTGATGAATTTTATATTTCGAGTAAACAAATTTTCCTAATCTTTCTGTTCAAGCGCCATCTAC”, the binding signal is 1.07 RPM ratio (pull-down/input).

“GATGATTGTTCTCCCAGCTGATGAATTATTTACGTCGAGTAAACAAATTTTCCTAATCTTTCTGTTCAAGCGCCATCTAC”: the binding signal is 2.19 RPM ratio (pull-down/input).

For “GATGATTGTTCTCCCAGCTGATGAATTTACTTCTTCGAGTAAACAAATTTTCCTAATCTTTCTGTTCAAGCGCCATCTAC”, the binding signal is 1.33 RPM ratio (pull-down/input).

On to “GATGATTGTTCTCCCAGCTGATGAATTACTGTTTTCGAGTAAACAAATTTTCCTAATCTTTCTGTTCAAGCGCCATCTAC”, for which the binding signal was 2.6 RPM ratio (pull-down/input).

On to “GATGATTGTTCTCCCAGCTGATGAATTGGAACGTTCGAGTAAACAAATTTTCCTAATCTTTCTGTTCAAGCGCCATCTAC”, for which the binding signal was 0.904 RPM ratio (pull-down/input).

In the case of “GATGATTGTTCTCCCAGCTGATGAATTCGTCGTGTCGAGTAAACAAATTTTCCTAATCTTTCTGTTCAAGCGCCATCTAC”, the binding signal is 0.922 RPM ratio (pull-down/input).

As for “GATGATTGTTCTCCCAGCTGATGAATTGTTCTTATCGAGTAAACAAATTTTCCTAATCTTTCTGTTCAAGCGCCATCTAC”, the binding signal was 1.41 RPM ratio (pull-down/input).

As to “GATGATTGTTCTCCCAGCTGATGAATTTGTATACTCGAGTAAACAAATTTTCCTAATCTTTCTGTTCAAGCGCCATCTAC”, the binding signal is 2.13 RPM ratio (pull-down/input).

With “GATGATTGTTCTCCCAGCTGATGAATTATTGCCATCGAGTAAACAAATTTTCCTAATCTTTCTGTTCAAGCGCCATCTAC”, the binding signal was 1.24 RPM ratio (pull-down/input).

As to “GATGATTGTTCTCCCAGCTGATGAATTGGTGTGGTCGAGTAAACAAATTTTCCTAATCTTTCTGTTCAAGCGCCATCTAC”, the binding signal was 1.04 RPM ratio (pull-down/input).

“GATGATTGTTCTCCCAGCTGATGAATTGGTTGTATCGAGTAAACAAATTTTCCTAATCTTTCTGTTCAAGCGCCATCTAC”: the binding signal was 1.3 RPM ratio (pull-down/input).

With “GATGATTGTTCTCCCAGCTGATGAATTCGCGTATTCGAGTAAACAAATTTTCCTAATCTTTCTGTTCAAGCGCCATCTAC”, the binding signal is 0.979 RPM ratio (pull-down/input).

Consider “GATGATTGTTCTCCCAGCTGATGAATTTCTGTTATCGAGTAAACAAATTTTCCTAATCTTTCTGTTCAAGCGCCATCTAC”, for which the binding signal was 1.69 RPM ratio (pull-down/input).

As for “GATGATTGTTCTCCCAGCTGATGAATTACGTCGCTCGAGTAAACAAATTTTCCTAATCTTTCTGTTCAAGCGCCATCTAC”, the binding signal is 1.02 RPM ratio (pull-down/input).

Consider “GATGATTGTTCTCCCAGCTGATGAATTATGTTTGTCGAGTAAACAAATTTTCCTAATCTTTCTGTTCAAGCGCCATCTAC”, for which the binding signal was 2.67 RPM ratio (pull-down/input).

Turning to “GATGATTGTTCTCCCAGCTGATGAATTGGTGTAATCGAGTAAACAAATTTTCCTAATCTTTCTGTTCAAGCGCCATCTAC”, the binding signal is 1.49 RPM ratio (pull-down/input).

For the sequence “GATGATTGTTCTCCCAGCTGATGAATTCACCGGTTCGAGTAAACAAATTTTCCTAATCTTTCTGTTCAAGCGCCATCTAC”, the binding signal was 0.877 RPM ratio (pull-down/input).

For “GATGATTGTTCTCCCAGCTGATGAATTGCAATGTTCGAGTAAACAAATTTTCCTAATCTTTCTGTTCAAGCGCCATCTAC”, the binding signal is 1.42 RPM ratio (pull-down/input).

For the sequence “GATGATTGTTCTCCCAGCTGATGAATTGTTTTGCTCGAGTAAACAAATTTTCCTAATCTTTCTGTTCAAGCGCCATCTAC”, the binding signal was 1.95 RPM ratio (pull-down/input).

“GATGATTGTTCTCCCAGCTGATGAATTGTGTGTTTCGAGTAAACAAATTTTCCTAATCTTTCTGTTCAAGCGCCATCTAC”: the binding signal is 1.57 RPM ratio (pull-down/input).

For the sequence “GATGATTGTTCTCCCAGCTGATGAATTTATTGCATCGAGTAAACAAATTTTCCTAATCTTTCTGTTCAAGCGCCATCTAC”, the binding signal was 1.62 RPM ratio (pull-down/input).

As to “GATGATTGTTCTCCCAGCTGATGAATTGATATTATCGAGTAAACAAATTTTCCTAATCTTTCTGTTCAAGCGCCATCTAC”, the binding signal was 1.92 RPM ratio (pull-down/input).

As for “GATGATTGTTCTCCCAGCTGATGAATTGCACTCCTCGAGTAAACAAATTTTCCTAATCTTTCTGTTCAAGCGCCATCTAC”, the binding signal was 1.15 RPM ratio (pull-down/input).

On to “GATGATTGTTCTCCCAGCTGATGAATTAATCTAATCGAGTAAACAAATTTTCCTAATCTTTCTGTTCAAGCGCCATCTAC”, for which the binding signal was 1.1 RPM ratio (pull-down/input).

Consider “GATGATTGTTCTCCCAGCTGATGAATTCCTATTTTCGAGTAAACAAATTTTCCTAATCTTTCTGTTCAAGCGCCATCTAC”, for which the binding signal is 1.86 RPM ratio (pull-down/input).

Turning to “GATGATTGTTCTCCCAGCTGATGAATTTCTGACATCGAGTAAACAAATTTTCCTAATCTTTCTGTTCAAGCGCCATCTAC”, the binding signal is 0.96 RPM ratio (pull-down/input).

Turning to “GATGATTGTTCTCCCAGCTGATGAATTCTGACTTTCGAGTAAACAAATTTTCCTAATCTTTCTGTTCAAGCGCCATCTAC”, the binding signal is 0.897 RPM ratio (pull-down/input).

In the case of “GATGATTGTTCTCCCAGCTGATGAATTCCCGTTTTCGAGTAAACAAATTTTCCTAATCTTTCTGTTCAAGCGCCATCTAC”, the binding signal is 0.97 RPM ratio (pull-down/input).

Regarding “GATGATTGTTCTCCCAGCTGATGAATTGTGTAAATCGAGTAAACAAATTTTCCTAATCTTTCTGTTCAAGCGCCATCTAC”, the binding signal is 1.59 RPM ratio (pull-down/input).

“GATGATTGTTCTCCCAGCTGATGAATTCCTGTATTCGAGTAAACAAATTTTCCTAATCTTTCTGTTCAAGCGCCATCTAC”: the binding signal is 1.3 RPM ratio (pull-down/input).

Turning to “GATGATTGTTCTCCCAGCTGATGAATTACAAAATTCGAGTAAACAAATTTTCCTAATCTTTCTGTTCAAGCGCCATCTAC”, the binding signal is 1.37 RPM ratio (pull-down/input).
